Test results taken from PubChem BioAssay (NCI).
This is part of a sample that, as a whole, favours compounds with a hit. Of some 79,000 tested, about 15% had one in any assay. Unmarked numbers belong to inactive results. Activity calls are given as the source filed them. Cut-off read from the data, not from the text of the source: active = growth inhibition above about 70%; inactive = the rest.

Legend:
[1] = NCI Yeast Anticancer Drug Screen. Data for the rad50 strain (AID 155);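 note: 0% = growth of vehicle-only cultures of the same strain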; conditions: S. cerevisiae rad50 strain growth inhibition; at 50.0 µM; stronger effect = higher value
In short: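 Cells are treated with compound, grown, and their growth is then scored against vehicle-only cultures of the same repair-deficient yeast strain.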

[2] = NCI Yeast Anticancer Drug Screen. Data for the mec2-1 strain (AID 157); conditions: S. cerevisiae mec2-1 strain, at 50.0 µM, stronger effect = higher value
In short: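 Growth inhibition is read against vehicle-treated controls after compound exposure of the mec2-1 yeast strain, which is defective in DNA damage repair or cell cycle control.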

[3] = NCI Yeast Anticancer Drug Screen. Data for the sgs1 mgt1 strain (AID 161);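 note: 0% = growth of cultures given vehicle only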; conditions: S. cerevisiae sgs1 mgt1 strain, at 50.0 µM, stronger effect = higher value
In short: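 Compounds are added to genetically altered yeast, and growth is compared with cultures given vehicle alone to give percent inhibition.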

[4] = NCI Yeast Anticancer Drug Screen. Data for the cln2 rad14 strain (AID 165);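 note: 0% = growth equal to vehicle treated cultures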; conditions: S. cerevisiae cln2 rad14 strain, at 50.0 µM, stronger effect = higher value
In short: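 Growth inhibition, relative to vehicle-treated controls, is the read-out. The test organism is a yeast strain with defined genetic alterations, cln2 rad14.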

[5] = NCI Yeast Anticancer Drug Screen. Data for the bub3 strain (AID 167); conditions: S. cerevisiae bub3 mutant strain, at 50.0 µM, stronger effect = higher value
In short: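 Part of a panel of yeast mutants defective in DNA damage repair or cell cycle regulation. Each strain is grown with compound, and inhibition is calculated relative to solvent-treated cultures.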

[6] = NCI Yeast Anticancer Drug Screen. Data for the mlh1 rad18 strain (AID 175); conditions: S. cerevisiae mlh1 rad18 strain growth inhibition; at 50.0 µM; stronger effect = higher value
In short: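 Cells of a genetically altered yeast strain, deficient in DNA damage repair, were treated with compound. Their growth was then compared with that of vehicle-treated cultures to give inhibition.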

Row | SMILES | growth inhibition [1] | growth inhibition [2] | growth inhibition [3] | growth inhibition [4] | growth inhibition [5] | growth inhibition [6]
1 | O=C(O)[C@H]1C[C@H](O)CCN1 | -30.4% | -8.65% | -34.2% | 1.25% | -3.85% | -10.6%
2 | C/C(O)=C(\N=Nc1ccccc1)C(N)=O | -9.45% | 7.95% | 5.9% | -28.9% | -0.8% | -3.45%
3 | CC(C)C(NC(=O)C(=O)c1c[nH]c2ccc(Cl)cc12)C(=O)O (configuration not stated) | -28.9% | -9.55% | -5.7% | -10% | -10.2% | -1.95%
4 | CN1CCN(C(=O)NC2CCCCC2)CC1 | -2.1% | -10.9% | 3.35% | -44.4% | -8.4% | -7.6%
5 | COc1ccc(/C=C2/N=C(c3ccccc3)OC2=O)cc1 | -2.75% | -8.35% | -0.3% | -28.9% | -1.75% | -6.8%
6 | CC1=NC2c3c(-c4ccc(Cl)cc4)cn(-c4ccc(C)cc4)c3N=CN2N1 (configuration not stated) | 7.75% | -5.9% | -16.6% | 15.8% | 0.5% | -1.6%
7 | CCO[Si](C)(CCC#N)OCC | 6.05% | -64% | -12.7% | 30.9% | -31.6% | 4.75%
8 | O=C(Nc1nc(=S)[nH][nH]1)C(=O)C(c1cnc2ccc([N+](=O)[O-])cc2n1)[N+](=O)[O-] (configuration not stated) | -4.5% | -26% | -14.3% | 7.9% | -0.6% | 3.2%
9 | COc1ccc(/C=C/C(CC(NO)c2ccc(OC)cc2)=N\O)cc1 (configuration not stated) | 0.1% | -4.25% | 3.05% | -38% | -8.7% | 3.8%
10 | Cc1c([N+](=O)[O-])cc(C(C)C)c(O)c1[N+](=O)[O-] | 14.8% | 25.3% | 27.9% | -6% | -9.5% | 66.2%
11 | CC(C)c1ccc(/C=C2\CCC/C(=C\c3ccc(C(C)C)cc3)C2=O)cc1 | -6.7% | -17.1% | 9.5% | -12.2% | -20.4% | -3.5%
12 | COc1cc2c(cc1OC)C(=O)/C(=C/c1ccccc1)C2 | -16.4% | -0.85% | -6.4% | 15.2% | 36% | 9.6%
13 | CN(C)Cc1[nH]c(=O)[nH]c(=O)c1O | -9.05% | -8.75% | -11.9% | -38.8% | -21.5% | -45.3%
14 | N/C(=N\N=C\c1ccccn1)NO | 1.05% | -12.6% | -5.35% | -6.95% | -6.15% | 0.7%
15 | [O-]/[N+](=C\c1ccccc1)[C@H](COCc1ccccc1)c1ccccc1 | -21.8% | -17.1% | -23.8% | -13.5% | -2.75% | -5.5%
16 | O=C1CC2(CCCC2)CC(=O)N1 | -11.2% | -11.4% | -15.6% | -29.4% | 6.4% | -8.1%
17 | CCCCCCCCCCCCCCCCN(O)C(=O)c1cnc[nH]1 | 29.8% | 26.6% | 30.2% | 25.4% | 11.1% | 22.6%
18 | CSc1nc2c(ncn2C2OCC(O)C(O)C2O)c(=O)n1C (configuration not stated) | 12% | 7.7% | -24.2% | 29.6% | -4.35% | 15.6%
19 | CC[Si](CC)(CC)[Si](c1ccccc1)(c1ccccc1)c1ccccc1 | 42.1% | 32% | 17.1% | 8.8% | -17.4% | 48.8%

Row | SMILES | growth inhibition [1] | growth inhibition [2] | growth inhibition [3] | growth inhibition [4] | growth inhibition [5] | growth inhibition [6]
20 | Clc1ccc(CNc2nc3ccccc3nc2-c2cccs2)c(Cl)c1 | -0.3% | 16.8% | 11.3% | 5.25% | 12.3% | 18.7%
21 | C=CC1CC1(Cl)Cl (configuration not stated) | -10.9% | 12.8% | -4.75% | -50.2% | 0.5% | 11.7%
22 | O=C1CSC(c2ccco2)N1CCN1C(=O)CSC1c1ccco1 (configuration not stated) | -19% | -5% | -12.7% | -39.4% | -8.6% | -15.7%
23 | CN=c1ncc2nc(-c3ccccc3)c(-c3ccccc3)n(C)c-2n1 | -8.2% | -5.9% | -7.45% | -42% | -3.85% | -24.4%
24 | NC(Cc1ccc(OC(c2ccccc2)(c2ccccc2)c2ccccc2)cc1)C(=O)O (configuration not stated) | -23.6% | -9.5% | 0.75% | -18.4% | -6.1% | -12.2%
25 | CC(=O)OC1C(C2COCO2)OCOC1C1COCO1 (configuration not stated) | -3.3% | -7.15% | 3.5% | -16.6% | -6.65% | -18%
26 | CCNC(=O)COc1ccc(Br)cc1Br | -3.7% | -5.2% | -3.8% | 11.2% | 8.4% | 15.2%
27 | CN(N)c1nc2c(N)ncnc2n1C1OC(CO)C(O)C1O (configuration not stated) | 25.9% | 24.1% | 30.6% | 13.8% | 30% | 48.3%
28 | Cc1cc(S(=O)(=O)Nc2nnc3c(Cl)cc(C(F)(F)F)cn23)c(S)cc1Cl | -30.2% | -35.2% | -33.4% | -14.3% | 13.9% | -20%
29 | Cc1ccc(C(=O)c2sc(Nc3cccc(C(F)(F)F)c3)c(C#N)c2N)c(C)c1 | 16.8% | 3.35% | 5.9% | 11.2% | 3.05% | -12.6%
30 | Nc1nc(SSc2nc(N)nc3c2ncn3C2OC(CO)C(O)C2O)c2ncn(C3OC(CO)C(O)C3O)c2n1 (configuration not stated) | 1.4% | -5.8% | 3.9% | -34% | 9.45% | -1.3%
31 | O=C(c1ccccc1)N1OCCC1Nc1ccc(Br)cc1 (configuration not stated) | -9.85% | -7.45% | -3.95% | 13.6% | -15% | 3.65%
32 | CCCCCCCOc1ccc(/C=C\c2cc[n+](CCCCCCCC[n+]3ccc(/C=C\c4ccc(OCCCCCCC)cc4)cc3)cc2)cc1 | -22.4% | -7.95% | -14.2% | 22.7% | 8.1% | 10.2%
33 | CCOC(=O)c1nn2c(nc1=O)sc1ccc3ccccc3c12 | -22% | -5.7% | 7.8% | 32.1% | 25% | 2.05%
34 | CCCCOCCOC(=O)Nc1cccc(Cl)c1 | 35% | 30.7% | 51.1% | -11.6% | -0.3% | 2.15%
35 | CCN(CC)CCC(=O)O[C@H]1CC[C@H](CC(C)[C@H]2CC(=O)C(C)C=C(C)[C@H](OC(=O)CCN(CC)CC)C(OC)C(=O)[C@@H](C)CC(C)/C=C/C=C/C=C(C)C(OC)CC3CC[C@H](C)[C@](O)(O3)C(=O)C(=O)N3CCCCC3C(=O)O2)CC1OC (some centres not stated) | 89.6% (active) | 91.8% (active) | 92.8% (active) | 89.3% (active) | 91.5% (active) | 86.5% (active)
36 | Nc1ncncc1Oc1ccccc1 | 8.25% | -5.35% | -0.2% | -33.6% | 4.05% | -14.4%
37 | CCOCCNCc1ccc(Cl)cc1Cl | 4% | -1.45% | -5% | 2.85% | 7.8% | -9.7%
